Of roughly 7,900 targets only a part is listed; those with a hit were picked by preference. About 0.6% of all pairs of compound and target were hits.
Tests used:
Experiment in all cases: log2 fold change, soluble protein after heating vs DMSO (PISA); higher = thermal stabilisation; K562 cells, 10 uM, 30 min; active = over 0.2 and 3.5 SD of the protein, either way, in both replicates (recomputed)
[1] = compound: Cc1sc2c(c1C)C(c1ccc(Cl)cc1)=N[C@@H](CC(=O)OC(C)(C)C)c1nnc(C)n1-2
How it was run: (§1)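 Thermal stability values are relative to control samples and come from duplicates. They are expressed as log2 fold changes. For measurement, K562 cells (2×10^6 cells/mL) received 10 μM compound for 30 min, and aliquots were heated for 3 min over 48°C-58°C, pooled, and extracted at 4°C in PBS with 0.5% NP-40. Soluble protein, the supernatant after 21,000xg for 90 min, was quantified by TMTpro 16plex LC-MS/MS with equalised channel sums.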

[2] = compound: C1=CC=C(C=C1)[C@H](COC2=CC3=C(C=C2)NC(=O)N3)NC(=O)C4=CC=CN(C4=O)CC5=CC(=C(C=C5)F)F
How it was run: as §1

[3] = compound: CC1=C2C(=CC=C1)N=C(N(C2=O)C3=CC=CC=C3C)CN4C=NC5=C(N=CN=C54)N
How it was run: as §1

[4] = compound: CC1=C(SC2=C1C(=N[C@H](C3=NN=C(N32)C)CC(=O)N)C4=CC=C(C=C4)Cl)C
How it was run: as §1

[5] = compound: c1ccc([C@@H]2C[C@H]2NC2CCNCC2)cc1
How it was run: as §1

Measured: log2 fold change

C5orf30 (UniProt Q96GV9)
inactive: [1] -0.417

CRTC2 (UniProt Q53ET0)
inactive: [2] 0.006 | [3] -0.075 | [1] 0.052

CLCN5 isoform 2 (UniProt P51795)
inactive: [4] 0.028 | [3] -0.023 | [1] 0.024 | [5] -0.053

CNN1 (UniProt P51911)
Sequence of UniProt P51911 (P51911 whole entry, looked up): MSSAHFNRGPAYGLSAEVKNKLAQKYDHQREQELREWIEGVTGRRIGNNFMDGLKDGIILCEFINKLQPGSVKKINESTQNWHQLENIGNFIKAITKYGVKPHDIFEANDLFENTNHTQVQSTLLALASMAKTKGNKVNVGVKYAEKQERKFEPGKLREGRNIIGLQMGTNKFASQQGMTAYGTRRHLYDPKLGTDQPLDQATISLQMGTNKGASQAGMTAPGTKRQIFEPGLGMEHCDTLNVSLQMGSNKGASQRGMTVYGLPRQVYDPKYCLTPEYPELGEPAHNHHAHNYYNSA
inactive: [4] 0.228 | [3] -0.063 | [1] -0.004 | [5] 0.156

C19orf54 (UniProt Q5BKX5)
Sequence of UniProt Q5BKX5 (Q5BKX5 whole entry, looked up): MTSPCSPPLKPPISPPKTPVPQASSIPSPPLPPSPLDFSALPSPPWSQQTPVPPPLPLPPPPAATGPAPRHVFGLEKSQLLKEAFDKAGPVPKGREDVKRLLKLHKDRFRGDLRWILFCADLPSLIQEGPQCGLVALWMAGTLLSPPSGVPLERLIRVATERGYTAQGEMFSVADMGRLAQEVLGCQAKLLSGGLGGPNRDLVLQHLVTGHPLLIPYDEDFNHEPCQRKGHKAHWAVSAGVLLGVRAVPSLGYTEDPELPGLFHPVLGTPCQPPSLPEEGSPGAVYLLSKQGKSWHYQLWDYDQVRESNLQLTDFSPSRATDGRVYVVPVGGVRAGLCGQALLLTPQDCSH
inactive: [4] -0.014 | [3] 0.059 | [1] 0.004 | [5] 0.114

CRLS1 (UniProt Q9UJA2)
inactive: [4] -0.005 | [3] -0.034 | [1] -0.01 | [5] 0.003

COPS3 isoform 2 (UniProt Q9UNS2)
inactive: [2] 0.009 | [3] 0.2 | [1] 0.04

CLASP2 (UniProt O75122)
Sequence of UniProt O75122 (O75122 whole entry, looked up): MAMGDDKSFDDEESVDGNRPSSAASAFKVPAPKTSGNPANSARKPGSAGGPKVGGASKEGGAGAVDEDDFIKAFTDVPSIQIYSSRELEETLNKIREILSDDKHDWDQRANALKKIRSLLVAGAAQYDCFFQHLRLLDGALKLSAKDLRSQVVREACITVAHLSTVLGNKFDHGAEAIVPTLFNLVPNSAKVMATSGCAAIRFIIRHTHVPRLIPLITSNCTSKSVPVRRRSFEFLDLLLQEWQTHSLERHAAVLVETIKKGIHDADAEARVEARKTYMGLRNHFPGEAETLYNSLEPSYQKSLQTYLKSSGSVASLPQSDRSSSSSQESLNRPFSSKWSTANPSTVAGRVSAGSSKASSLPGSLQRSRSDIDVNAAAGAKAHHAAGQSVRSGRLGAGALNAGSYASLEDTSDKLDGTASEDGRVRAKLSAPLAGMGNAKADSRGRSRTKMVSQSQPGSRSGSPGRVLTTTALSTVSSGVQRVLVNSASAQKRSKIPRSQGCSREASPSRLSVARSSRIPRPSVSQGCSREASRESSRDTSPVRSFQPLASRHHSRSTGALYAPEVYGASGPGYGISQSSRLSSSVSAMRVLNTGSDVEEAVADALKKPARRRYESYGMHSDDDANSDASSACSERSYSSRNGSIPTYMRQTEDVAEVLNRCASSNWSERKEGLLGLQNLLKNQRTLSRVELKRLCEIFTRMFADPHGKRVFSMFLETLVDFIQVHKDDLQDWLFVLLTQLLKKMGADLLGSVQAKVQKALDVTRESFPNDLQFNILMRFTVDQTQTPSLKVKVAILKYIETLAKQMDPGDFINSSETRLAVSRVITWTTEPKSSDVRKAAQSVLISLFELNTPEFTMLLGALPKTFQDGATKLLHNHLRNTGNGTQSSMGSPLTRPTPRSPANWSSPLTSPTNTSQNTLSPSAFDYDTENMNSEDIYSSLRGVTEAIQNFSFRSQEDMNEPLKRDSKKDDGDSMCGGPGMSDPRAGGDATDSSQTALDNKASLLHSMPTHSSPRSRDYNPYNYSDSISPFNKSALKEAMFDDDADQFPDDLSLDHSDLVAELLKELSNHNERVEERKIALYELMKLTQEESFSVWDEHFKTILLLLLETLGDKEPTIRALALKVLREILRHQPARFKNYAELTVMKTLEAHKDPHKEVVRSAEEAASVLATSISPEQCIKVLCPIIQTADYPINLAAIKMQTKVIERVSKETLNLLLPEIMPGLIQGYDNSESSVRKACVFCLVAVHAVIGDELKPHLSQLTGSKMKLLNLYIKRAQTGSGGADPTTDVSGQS
inactive: [2] 0.059 | [4] 0.117 | [5] -0.222

CPNE5 (UniProt Q9HCH3)
Sequence of UniProt Q9HCH3 (Q9HCH3 whole entry, looked up): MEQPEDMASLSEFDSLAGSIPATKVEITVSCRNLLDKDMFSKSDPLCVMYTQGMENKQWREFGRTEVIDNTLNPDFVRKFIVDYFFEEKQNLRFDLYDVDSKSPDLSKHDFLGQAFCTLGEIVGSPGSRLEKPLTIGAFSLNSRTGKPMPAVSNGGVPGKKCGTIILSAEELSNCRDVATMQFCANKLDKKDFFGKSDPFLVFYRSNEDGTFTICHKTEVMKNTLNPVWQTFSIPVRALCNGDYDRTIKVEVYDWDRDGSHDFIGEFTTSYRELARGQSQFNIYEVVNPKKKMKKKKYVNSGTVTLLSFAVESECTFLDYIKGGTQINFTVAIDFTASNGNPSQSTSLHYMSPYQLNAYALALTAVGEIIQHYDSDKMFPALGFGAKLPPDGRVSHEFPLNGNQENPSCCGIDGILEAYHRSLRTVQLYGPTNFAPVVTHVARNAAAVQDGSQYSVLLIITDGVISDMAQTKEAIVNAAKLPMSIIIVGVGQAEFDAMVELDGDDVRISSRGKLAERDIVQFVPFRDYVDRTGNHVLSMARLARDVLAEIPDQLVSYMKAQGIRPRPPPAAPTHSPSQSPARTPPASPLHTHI
inactive: [4] -0.16 | [1] 0.146 | [5] -0.035

CAV2 (UniProt P51636)
inactive: [2] 0 | [1] -0.046

CKS2 (UniProt P33552)
inactive: [2] -0.084 | [1] -0.08

COG2 (UniProt Q14746)
Sequence of UniProt Q14746 (Q14746 whole entry, looked up): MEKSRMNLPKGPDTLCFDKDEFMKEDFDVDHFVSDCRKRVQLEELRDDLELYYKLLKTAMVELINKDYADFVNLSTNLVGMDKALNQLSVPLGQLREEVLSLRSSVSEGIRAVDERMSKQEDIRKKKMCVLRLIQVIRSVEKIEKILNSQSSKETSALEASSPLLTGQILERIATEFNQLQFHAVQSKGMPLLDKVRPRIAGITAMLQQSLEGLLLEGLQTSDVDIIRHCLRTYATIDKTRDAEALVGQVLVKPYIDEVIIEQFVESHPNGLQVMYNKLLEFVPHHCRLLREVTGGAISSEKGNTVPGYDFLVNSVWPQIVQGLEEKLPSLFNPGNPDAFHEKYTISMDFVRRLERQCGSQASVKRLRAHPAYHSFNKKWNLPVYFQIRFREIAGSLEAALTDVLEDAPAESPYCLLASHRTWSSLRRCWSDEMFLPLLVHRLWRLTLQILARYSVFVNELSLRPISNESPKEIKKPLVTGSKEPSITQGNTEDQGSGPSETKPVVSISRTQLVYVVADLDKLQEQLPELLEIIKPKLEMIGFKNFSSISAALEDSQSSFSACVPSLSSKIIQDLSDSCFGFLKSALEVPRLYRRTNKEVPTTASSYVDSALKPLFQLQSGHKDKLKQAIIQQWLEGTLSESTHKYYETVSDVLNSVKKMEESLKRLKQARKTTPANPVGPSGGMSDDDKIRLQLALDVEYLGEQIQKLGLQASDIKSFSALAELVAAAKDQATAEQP
inactive: [4] 0.063 | [1] 0.141 | [5] -0.004

CASP8 isoform 9 (UniProt Q14790)
inactive: [2] -0.013 | [3] 0.052 | [1] 0.033

CEBPZOS (UniProt A8MTT3)
inactive: [2] -0.044 | [3] -0.105 | [1] -0.022

CAB39L (UniProt Q9H9S4)
inactive: [2] 0.088 | [3] 0.201 | [1] 0.285

COMMD1 (UniProt Q8N668)
Sequence of UniProt Q8N668 (Q8N668 whole entry, looked up): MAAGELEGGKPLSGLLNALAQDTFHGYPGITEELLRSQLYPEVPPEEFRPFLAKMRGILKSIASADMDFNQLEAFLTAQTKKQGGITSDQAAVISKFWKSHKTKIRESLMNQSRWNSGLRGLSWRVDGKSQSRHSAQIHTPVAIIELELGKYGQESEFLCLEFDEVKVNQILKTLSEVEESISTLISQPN
inactive: [2] 0.099 | [3] 0.007 | [1] 0.162

CHST10 (UniProt O43529)
inactive: [2] 0.004 | [4] -0.064 | [1] -0.052 | [5] 0.044

CDK2AP2 (UniProt O75956)
Sequence of UniProt O75956 (O75956 whole entry, looked up): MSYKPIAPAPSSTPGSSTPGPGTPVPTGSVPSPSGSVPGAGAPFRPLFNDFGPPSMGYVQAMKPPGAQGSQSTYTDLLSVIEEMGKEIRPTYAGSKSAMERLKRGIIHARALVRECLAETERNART
inactive: [2] 0.026 | [4] -0.017 | [5] 0.012

CFAP47 (UniProt Q6ZTR5)
inactive: [2] 0.068 | [3] 0.173

CLN5 (UniProt O75503)
Sequence of UniProt O75503 (O75503 whole entry, looked up): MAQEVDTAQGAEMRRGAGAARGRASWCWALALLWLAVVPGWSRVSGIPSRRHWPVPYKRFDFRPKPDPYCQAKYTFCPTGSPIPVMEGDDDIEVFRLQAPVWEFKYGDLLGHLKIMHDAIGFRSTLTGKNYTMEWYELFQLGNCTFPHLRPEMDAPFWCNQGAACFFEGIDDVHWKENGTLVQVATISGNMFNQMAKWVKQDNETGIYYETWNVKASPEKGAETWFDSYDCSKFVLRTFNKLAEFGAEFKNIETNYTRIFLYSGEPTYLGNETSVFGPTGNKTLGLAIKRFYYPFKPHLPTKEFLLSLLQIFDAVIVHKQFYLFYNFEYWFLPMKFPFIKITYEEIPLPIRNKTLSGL
inactive: [2] -0.003 | [4] -0.007 | [1] 0.057 | [5] -0.296

CASP9 (UniProt P55211)
inactive: [4] -0.045 | [3] 0.102 | [1] 0.05 | [5] 0.12

CDCA2 (UniProt Q69YH5)
Sequence of UniProt Q69YH5 (Q69YH5 whole entry, looked up): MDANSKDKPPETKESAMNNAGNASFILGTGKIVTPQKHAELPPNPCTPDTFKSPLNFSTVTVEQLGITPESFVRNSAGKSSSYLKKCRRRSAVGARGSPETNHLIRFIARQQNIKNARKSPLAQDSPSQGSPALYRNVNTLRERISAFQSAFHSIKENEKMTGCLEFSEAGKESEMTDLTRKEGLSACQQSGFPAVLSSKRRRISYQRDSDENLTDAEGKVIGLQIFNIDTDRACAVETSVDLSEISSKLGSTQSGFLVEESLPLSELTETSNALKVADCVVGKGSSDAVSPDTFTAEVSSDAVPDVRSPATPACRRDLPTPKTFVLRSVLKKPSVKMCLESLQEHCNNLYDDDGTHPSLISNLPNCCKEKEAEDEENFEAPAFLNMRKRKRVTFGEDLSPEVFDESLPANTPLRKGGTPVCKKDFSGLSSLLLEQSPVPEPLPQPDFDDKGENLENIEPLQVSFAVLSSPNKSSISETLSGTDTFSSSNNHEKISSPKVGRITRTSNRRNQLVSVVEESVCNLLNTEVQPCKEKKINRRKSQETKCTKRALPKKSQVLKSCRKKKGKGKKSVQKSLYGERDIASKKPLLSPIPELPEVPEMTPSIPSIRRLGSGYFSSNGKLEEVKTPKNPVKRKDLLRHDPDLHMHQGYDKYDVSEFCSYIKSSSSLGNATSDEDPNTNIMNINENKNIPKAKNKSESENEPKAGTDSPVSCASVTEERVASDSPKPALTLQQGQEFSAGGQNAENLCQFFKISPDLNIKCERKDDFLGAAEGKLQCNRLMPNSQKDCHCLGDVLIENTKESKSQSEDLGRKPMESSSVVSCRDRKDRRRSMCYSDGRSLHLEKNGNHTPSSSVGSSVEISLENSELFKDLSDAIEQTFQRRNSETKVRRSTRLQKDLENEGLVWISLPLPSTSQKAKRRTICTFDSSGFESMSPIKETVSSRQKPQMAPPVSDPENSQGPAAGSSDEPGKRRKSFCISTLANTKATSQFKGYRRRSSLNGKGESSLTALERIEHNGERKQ
inactive: [4] 0.035 | [3] 0.05 | [1] -0.003 | [5] -0.077
